hcDAF-12 act: H. contortus DAF-12 nuclear receptor activators, primary screen, cell-based, luminescence, HEK293, lit1-tk-luc reporter. HEK293 hcDAF-12 lit1-tk-luc reporter; 0% DMSO, 100% Δ7-dafachronic acid. activation, % at 6.8 µM. 1.4% of 370,000 active. AID 652067, 2013;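 active = activation above the mean of all tested compounds plus 3 SD, cut at about 5.5% in these data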;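 note: 100% = response to 3 µM Δ7-dafachronic acid high control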
ssDAF-12 act: S. stercoralis DAF-12 nuclear receptor activators, primary screen, cell-based, luminescence, HEK293, GRIP1 co-expression, lit1-tk-luc; 1% of 370,000 active; HEK293 ssDAF-12/GRIP1 lit1-tk-luc reporter; % of 3 µM dafachronic acid response; AID 652126, 2013; Nuclear hormone receptor DAF-12 (Strongyloides stercoralis); activation, % at 6.8 µM;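 active = activation above the mean over all tested compounds plus 3 SD, cut at about 0.9% in these data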;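 note: 0% = DMSO-only wells and 100% = 3 µM delta7-dafachronic acid wells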
DAX1 inh-1: DAX1 (NR0B1) inhibitors on StAR promoter, primary screen, cell-based, luminescence, SF-1 (NR5A1), full-length DAX-1; HEK293T StAR-luciferase reporter, SF-1/DAX-1 repression relief; inhibition, % at 6.8 µM; 1.1% of 370,000 active; AID 652010, 2013;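 active = inhibition above the mean over all tested compounds plus 3 SD, cut at about 3.6% in these data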;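 note: 0% = DAX-1 cells with DMSO and 100% = cells lacking DAX-1 with DMSO; higher inhibition means more luminescence from relief of DAX-1 repression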
hgDAF-12 ag: H. glycines DAF-12 receptor agonists, primary screen, cell-based, luminescence, HEK293, GAL4 fusion, UAS-luciferase. Nuclear hormone receptor DAF-12 (Heterodera glycines), GAL4 fusion. HEK293 GAL4-hgDAF12 UAS-luciferase reporter, agonist luminescence; normalized to butyrate control. activation, % at 6.8 µM. 1.8% of 370,000 active. AID 687014, 2013;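 active = activation above a cutoff set at the mean of all screened compounds plus 3 SD, cut at about 10% in these data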;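 note: 0% = DMSO wells and 100% = sodium butyrate wells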
DAX1 inh-2: DAX1 (NR0B1) inhibitors, primary screen, cell-based, HEK293, Gal4-DAX1, luciferase luminescence. Nuclear receptor subfamily 0 group B member 1 (Homo sapiens), P51843. 0.99% of 340,000 active. HEK293 Gal4-DAX1 luciferase reporter. inhibition, % at 6.75 µM;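 active = inhibition above the mean over all tested compounds plus 3 SD, cut at about 4.2% in these data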;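 note: 0% = DAX1-transfected cells with DMSO and 100% = empty-vector control cells with DMSO; inhibition shows as a rise in luminescence from relieved DAX1 repression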
Target sequence (P51843 207-470 limits assumed): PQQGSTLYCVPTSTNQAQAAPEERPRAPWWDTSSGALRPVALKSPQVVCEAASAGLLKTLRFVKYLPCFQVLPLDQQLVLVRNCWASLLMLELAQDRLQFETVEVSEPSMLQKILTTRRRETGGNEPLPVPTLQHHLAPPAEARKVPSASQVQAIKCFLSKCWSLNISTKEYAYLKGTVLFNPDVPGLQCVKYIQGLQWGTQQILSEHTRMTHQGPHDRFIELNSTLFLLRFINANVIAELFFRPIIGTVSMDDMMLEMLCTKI
* marks the source's active call; other numbers are inactive results; nt = no result shown. An excerpt weighted towards active compounds, which were near 4.1% of everything screened.

SMILES | hcDAF-12 act | ssDAF-12 act | DAX1 inh-1 | hgDAF-12 ag | DAX1 inh-2
CCSc1nc(-c2ccccc2)c(C#N)c(=O)[nH]1 | -1 | -1 | 1 | 0 | -1
C[C@H](O)[C@@H]1CN2CCc3c([nH]c4c(-c5ccc6c(c5)OCO6)cccc34)[C@@H]2C[C@@H]1N(C)C(=O)c1ccccc1F | -2 | -2 | -1 | -1 | nt
O=C(N/N=C/c1ccccc1Cl)c1ccc(F)cc1 | 3 | -2 | 2 | 13* | 2
Cc1ccc(C(=O)C2CC2)c(C)c1 | 1 | 3.1* | -1 | 1 | -1
CCOC(=O)NC[C@@]1(C(=O)OC)CC(=O)N(C)[C@@H]1c1ccccc1 | 1 | -1 | -1 | 0 | nt
Cc1c(C(=O)NCCCN2CCOCC2)oc2ccc(S(=O)(=O)N3CCOCC3)cc12 | 0 | -1 | 0 | -5 | 0
Cc1cccc2sc(NC(=O)Cn3cccc3)nc12 | -1 | -1 | -1 | 2 | -1
O=C1CC[C@@H]2CC3(C[C@@H]4CCN1[C@H]24)Nc1ccccc1NC3=NC1CCCCC1 (stereo not given in full) | -1 | -1 | 0 | 2 | 5.2*
CCNC(=O)N1CCN(c2ccc(N3CCN(C(=O)NCC)[C@H](C)C3)c(C)c2)[C@@H](C)C1 | -4 | -1 | 1 | 1 | nt
Clc1ccc(OCc2nnc(-c3ccccc3Br)o2)cc1 | 0 | 2.1* | 0 | 0 | 0
COC(=O)Cc1nnn2c1[C@H](C)[C@@H](OC)c1ccccc1-2 | 0 | -1 | 0 | 3 | nt
CCOc1ccccc1N1C(=O)CC(Sc2ccccc2N)C1=O (stereo not given) | 0 | -1 | 0 | 0 | 1
Cc1[nH]c2ccccc2c1CC(=O)Nc1ccc(Nc2cccnc2)c(-c2ccc(Oc3ccccc3)cc2)c1 | 2 | 0 | -1 | 0 | nt
C[C@H](CO)N1C[C@H](C)[C@@H](CN(C)C(=O)Nc2ccc3c(c2)OCO3)OCc2cn(nn2)CCCC1=O | 2 | 0 | 0 | -2 | nt
C[C@H](CO)N1C[C@H](C)[C@H](CN(C)C(=O)Nc2cccc3ccccc23)Oc2ncc(Br)cc2C1=O | 1 | 0 | 0 | 0 | nt
COc1ccc(-c2cc3ccccc3oc2=O)cc1 | 5 | 0 | 2 | 13* | 2
COC(=O)c1ccc(N2CCCCC2)c(N)c1 | 2 | -1 | 3.7* | 6 | 1
O=C(Nc1ccc(O)cc1)c1ccc2c(c1)C(=O)N(N1C(=O)c3ccccc3C1=O)C2=O | 0 | -1 | -1 | -1 | 1
C=CCN1C(=O)[C@@H](CC(=O)NCCCOC)[C@]2(C(=O)OC)CCCCC=C12 | 0 | 0 | 1 | 4 | nt
O=[N+]([O-])c1ccc(S(=O)(=O)NCC2COc3ccccc3O2)cc1 (stereo not given) | 3 | 0 | 1 | 0 | 1
COc1ccc(C(=O)O[C@@H]2CCC[C@@]3(C(=O)N(Cc4ccccc4)c4ccccc43)[C@H]2NC(=O)CCc2ccccc2)cc1OC | -4 | -1 | 0 | -2 | nt
O=S(=O)(c1cccs1)N1CCN(Cc2nc3ccccc3s2)CC1 | 3 | 0 | 0 | 2 | -1
Cc1ccc2nc(SCC3CCCCO3)[nH]c2c1 (stereo not given) | 5 | 0 | 3 | 12* | -2
CCOC(=O)c1sc(NC(=O)CSc2nncn2C)nc1C | 1 | -2 | 0 | 4 | 5.2*
COc1ccc2nc(/N=C/c3c(C)[nH]n(-c4ccc(C)cc4)c3=O)sc2c1 | 5.6* | 0 | 2 | 5 | 0
SMILES | hcDAF-12 act | ssDAF-12 act | DAX1 inh-1 | hgDAF-12 ag | DAX1 inh-2
O=C(/C=C\c1ccco1)NC(=S)Nc1ccccc1O | 2 | -1 | 1 | 8 | 1
COc1ccc(C)c2sc(=NC(=O)c3ccc(C(C)=O)cc3)n(C)c12 | 2 | 0 | 2 | 13* | 4.7*
CC(C)(C)C(=O)Nc1nc2c(s1)CN(Cc1ccccc1)CC2 | 2 | 0 | 2 | 11* | 0
CCN(CC)S(=O)(=O)c1ccc(-c2nnc(SCC(=O)Nc3cc(OC)cc(OC)c3)o2)cc1 | -1 | -2 | 0 | 11* | 3
O=C(Nc1ccc(F)cc1)c1nc[nH]c1C(=O)O | 0 | -1 | 1 | 2 | 4.3*
C#CCNC(=O)CSCc1nc(-c2ccc(OCC)cc2)oc1C | -3 | -2 | nt | 3 | nt
Cc1cccc(NC(=S)NNC(=O)c2cc3c(s2)CCC(C)C3)c1C (stereo not given) | -1 | 20* | 0 | -3 | 0
Cc1ccc(C(=O)CSc2nc3ccc(C(=O)NCCN4CCCCC4)cc3c(=O)[nH]2)cc1 | 5.6* | 0 | 0 | 3 | 1
Cc1ccc(NC(=O)CSc2nnc(C)c(=O)n2N)cc1Cl | 0 | -1 | -1 | 0 | -1
O=C(CSc1nc2ccccc2c(=O)n1-c1ccc(Cl)cc1)NNC(=S)Nc1ccccc1 | 0 | -2 | -1 | 1 | nt
CCN(C)c1ccc(/C=N\n2nnnc2N)cc1 | 0 | -1 | -1 | 12* | 1
Cc1ccc(-c2cnn3c(N4CCOCC4)cc(C)nc23)cc1 | 4 | -1 | 0 | 0 | 7.6*
O=C(NCCc1ccc(F)cc1)c1cccc(NC(=O)c2ccccc2)c1 | -2 | -1 | 0 | -3 | -1
COc1ccc(C2CC(c3cccc(C)c3)n3ncnc3N2)cc1 (stereo not given) | -1 | -1 | -1 | 0 | 1
Cc1nc2ccc(S(=O)(=O)NCC(=O)NCc3ccccc3C)cc2s1 | -1 | -1 | -1 | 0 | nt
O=C(Oc1cccc2ccccc12)c1ccco1 | 6.0* | -1 | 0 | -2 | 0
Cc1c(CBr)[n+](=O)c2c(n1[O-])C(Br)CCC2Br (stereo not given) | 2 | 1.4* | -1 | -1 | 1
Cc1ccc2c(c1)N(C(=O)CCC(=O)N1CCC(C(N)=O)CC1)CCO2 | 1 | 1.3* | 1 | 1 | 0
COc1ccc2c(=O)c3c(=O)n(CCc4ccccc4)c(C)nc3oc2c1 | 3 | 0 | 0 | 0 | nt
Cc1ccc(NC(=O)CCSc2ccccn2)cc1 | 2 | 0 | 4.4* | 11* | 4.2*
CCOC(=O)c1sc2nc3c(cc2c1N)C(=O)CC(C)(C)C3 | -2 | -1 | 1 | 1 | 4.4*
Cc1ccc(-c2nnc(-c3ccccc3)c(-c3ccccc3)n2)cc1 | 2 | -1 | 0 | 0 | 0
O=C(CCCCl)N1CCc2[nH]c3ccccc3c2C1 | 5.6* | 1 | 2 | -1 | 0
CC1CCN(c2ccc(NC(=O)c3cccnc3Cl)cc2)CC1 | 0 | -1 | 1 | 12* | 2
COc1cc(OC)cc(C(=O)NC2=NCCS2)c1 | -1 | -1 | 0 | 3 | -1
O=C(NCCCc1ccccc1)[C@H](Cc1ccccc1)NC1(C(=O)NCCc2c[nH]c3ccccc23)CCOCC1 | -1 | -1 | nt | 0 | nt
